# Results filed as inconclusive are left out. Values without a mark were called inactive. Activity calls are given as the source filed them. Calls come from the whole dose curve; as a rule, active = well fitted curve in the direction sought with a large enough effect; inconclusive = small, poorly fitted or top-dose-only effect, or another doubt; inactive = no such curve, though single readings can be large; an effect the other way counts as inactive or inconclusive.
# Tested on: Zika virus NS2B-NS3 protease (linked)
# Assay: 384 well plate NINDS AMC confirmatory qHTS for Zika virus inhibitors (AID 1347163); note: potency is the fitted concentration of half-maximal effect; nearly all actives have a fitted effect of over 50% in size
# Conditions: Recombinant NS2B-NS3 protease, Ac-VKTGKR-AMC fluorescence; series mostly up to 100 µM; activity change, negative = inhibition: at the top concentration
# Summary of the method: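 Fluorescence at 355/460 nm was read after 25 minutes of cleavage of 30 microM Ac-VKTGKR-AMC at room temperature, in the dark. Before substrate addition, compounds (up to 1 mM final) sat ~15 minutes with 5, 30 or 60 nM linked protease. Signals were normalized to no-enzyme and no-inhibitor wells.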
row,Structure (SMILES),Potency
1,Cc1nc(N=Nc2cc(S(=O)(=O)O)c3cc([N+](=O)[O-])cc(S(=O)(=O)O)c3c2)c(COP(=O)(O)O)c(C=O)c1O,31.6 µM (active)
2,CCCc1c(OCCCOc2ccc(OCC(=O)O)cc2)ccc(C(C)=O)c1O,355 µM (active)
3,O=C1NC(=O)c2cc(Nc3ccccc3)c(Nc3ccccc3)cc21,12.6 µM (active)

# Tested on: Zika virus NS2B-NS3 protease (linked construct)
# Assay: 384 well plate NINDS Rhodamine confirmatory qHTS for Zika virus inhibitors (AID 1347164);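 note: fluorescence from protease cleavage of Ac-LKRR-rhodamine 110 substrate; nearly all actives have a fitted effect of over 65% in size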; note: potency is the fitted concentration of half-maximal effect;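 for activity change, negative = inhibition: top concentration of the series differs between compounds; plate controls were no-inhibitor control for no effect and no-enzyme control for full effect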
# Conditions: rhodamine-110 peptide substrate fluorescence; series mostly up to 100 µM; activity change, negative = inhibition: at the top concentration
# Summary of the method: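 Enzyme (final 5/30/60 nM) + cpd (DMSO), ~15 min; add Ac-LKRR-Rd 10 microM final; 25 min RT, dark; FI ex 485/em 538; normalized to no-enzyme, no-inhibitor ctrls; aprotinin intraplate ctrl.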
Structure (SMILES),Potency,"activity change, negative = inhibition [%]"
COc1cc(/C=C(\C#N)C(=O)Nc2nnc(C(F)(F)F)s2)ccc1OCc1ccc(C(F)(F)F)cc1C(F)(F)F,14.1 µM (active),
CCCc1c(OCCCOc2ccc(OCC(=O)O)cc2)ccc(C(C)=O)c1O,50.1 µM (active),
O=c1[nH]c(=S)[nH]c(-c2ccccc2)c1Cc1c(O)ccc2ccccc12,70.8 µM (active),
O=C1NC(=O)c2cc(Nc3ccccc3)c(Nc3ccccc3)cc21,,-68.3

# Molecular target: Lysine-specific demethylase 5B (Homo sapiens) (UniProt Q9UGL1)
# Assay: Optimization screen for KDM5B Histone Demethylases FDH coupled qHTS against the LOPAC library (AID 1347166); note: 0% is about no effect
# Conditions: KDM5B demethylation, FDH-coupled NADH fluorescence (FDH is formaldehyde dehydrogenase); at 57.5 µM (top of the series)
# Summary of the method: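 KDM5BDeltaAP (200nM final) in 50mM HEPES pH 7.5, 0.01% Tween-20 was preincubated with compound for 10 min at room temperature. A substrate mix of 12.5uM H3K4Me3, 25uM a-ketoglutarate, ascorbate, Fe2+, NAD+ and formaldehyde dehydrogenase was then added. NADH fluorescence (340/450 nm) was read initially and after 30 min.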
# Lysine-specific demethylase 5B (Homo sapiens), sequence (Q9UGL1 whole entry, looked up): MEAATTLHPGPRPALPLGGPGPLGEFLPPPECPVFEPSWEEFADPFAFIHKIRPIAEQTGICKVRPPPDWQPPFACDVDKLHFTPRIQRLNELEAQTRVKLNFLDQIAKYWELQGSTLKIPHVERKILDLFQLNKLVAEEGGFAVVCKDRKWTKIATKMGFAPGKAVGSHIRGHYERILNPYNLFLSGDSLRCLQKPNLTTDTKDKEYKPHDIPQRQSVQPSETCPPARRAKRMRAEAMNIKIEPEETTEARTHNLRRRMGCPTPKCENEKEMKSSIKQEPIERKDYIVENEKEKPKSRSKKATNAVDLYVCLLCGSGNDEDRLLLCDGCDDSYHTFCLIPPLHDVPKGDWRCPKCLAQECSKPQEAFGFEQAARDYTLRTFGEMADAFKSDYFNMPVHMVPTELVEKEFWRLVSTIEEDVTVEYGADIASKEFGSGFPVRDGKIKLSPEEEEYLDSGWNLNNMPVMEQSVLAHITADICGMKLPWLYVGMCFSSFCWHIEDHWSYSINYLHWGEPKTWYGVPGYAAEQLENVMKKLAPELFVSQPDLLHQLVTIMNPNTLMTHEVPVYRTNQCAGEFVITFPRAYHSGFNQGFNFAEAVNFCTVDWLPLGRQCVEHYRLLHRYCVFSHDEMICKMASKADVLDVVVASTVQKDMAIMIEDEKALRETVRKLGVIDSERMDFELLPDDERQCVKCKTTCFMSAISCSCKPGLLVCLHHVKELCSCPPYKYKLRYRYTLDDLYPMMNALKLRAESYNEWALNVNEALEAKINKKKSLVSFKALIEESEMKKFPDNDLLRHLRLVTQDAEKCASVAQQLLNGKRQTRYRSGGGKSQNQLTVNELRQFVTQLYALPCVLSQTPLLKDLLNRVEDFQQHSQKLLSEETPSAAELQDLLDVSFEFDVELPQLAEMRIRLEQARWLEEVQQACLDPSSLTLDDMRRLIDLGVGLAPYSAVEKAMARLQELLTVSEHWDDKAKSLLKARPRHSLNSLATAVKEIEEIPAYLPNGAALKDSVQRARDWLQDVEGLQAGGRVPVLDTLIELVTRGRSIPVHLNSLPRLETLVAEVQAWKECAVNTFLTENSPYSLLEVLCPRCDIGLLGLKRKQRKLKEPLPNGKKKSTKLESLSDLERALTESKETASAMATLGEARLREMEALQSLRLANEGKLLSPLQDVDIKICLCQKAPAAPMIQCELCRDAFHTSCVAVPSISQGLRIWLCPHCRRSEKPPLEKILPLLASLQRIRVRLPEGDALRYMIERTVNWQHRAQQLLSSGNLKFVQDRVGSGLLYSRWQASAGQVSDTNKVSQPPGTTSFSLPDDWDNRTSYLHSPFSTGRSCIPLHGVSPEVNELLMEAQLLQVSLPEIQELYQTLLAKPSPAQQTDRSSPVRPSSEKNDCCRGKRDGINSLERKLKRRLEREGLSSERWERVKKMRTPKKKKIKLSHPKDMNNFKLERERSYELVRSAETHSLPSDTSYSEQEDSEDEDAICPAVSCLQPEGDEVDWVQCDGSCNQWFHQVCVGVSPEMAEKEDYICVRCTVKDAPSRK
row,Structure (SMILES),"activity, negative = inhibition"
1,CCCn1c(=O)c2c(ncn2C)n(CCC)c1=O,-2.62%
2,NC(N)=NC(N)=Nc1cccc(Cl)c1,-3.11%
3,CN1CCc2cc(Cl)c(O)cc2[C@@H](c2ccccc2)C1,-3.21%
4,Cc1nc(N=Nc2cc(S(=O)(=O)O)c3cc([N+](=O)[O-])cc(S(=O)(=O)O)c3c2)c(COP(=O)(O)O)c(C=O)c1O,-12.7%
5,CC1=C(/C=C/C(C)=C/C=C/C(C)=C\C(=O)O)C(C)(C)CCC1,-15.4%
6,CNCCNS(=O)(=O)c1cccc2cnccc12,-11.7%
7,N=C(N)SCCc1cnc[nH]1,-14.3%
8,CC1CCN(CC[C@H]2CCCN2S(=O)(=O)c2cccc(O)c2)CC1,1.65%
9,CC(=O)N[C@@H](Cc1c[nH]c2ccccc12)C(=O)OCc1cc(C(F)(F)F)cc(C(F)(F)F)c1,-9.61%
10,CC(/C=C/c1cccc(Oc2ccc(F)cc2)c1)N(O)C(N)=O (stereo not given),-9.88%
11,CCCCCCCCCCCCCCCCCCOC[C@H](COP(=O)([O-])OCC[N+](C)(C)C)OC,1.42%
12,CC(C)(C)NCC(O)COc1cccc2[nH]c(=O)[nH]c12 (stereo not given),-6.87%
13,CCn1c(=O)[nH]c2cc(Cl)c(Cl)cc21,-0.178%
14,NCCNS(=O)(=O)c1cccc2c(Cl)cccc12,-9.52%
15,Cn1c(=O)c2[nH]c(-c3ccc(S(=O)(=O)O)cc3)nc2n(C)c1=O,39.3%
16,CCN(CC)CCCCCCCCOC(=O)c1cc(OC)c(OC)c(OC)c1,-10.5%
17,O=C(O)c1cccnc1C(=O)O,6.25%

row,Structure (SMILES),"activity, negative = inhibition"
1,CCCc1c(OCCCOc2ccc(OCC(=O)O)cc2)ccc(C(C)=O)c1O,-6.32%
2,CC[N+](CC)(CC)CC(=O)Nc1c(C)cccc1C,-1.53%
3,O=S(=O)(c1cccc2c(Cl)cccc12)N1CCCNCC1,1.08%
4,COc1cc(CC(=O)O)ccc1O,-5.93%
5,O=c1[nH]c(=S)[nH]c(-c2ccccc2)c1Cc1c(O)ccc2ccccc12,-27.4%
6,O=C(O)c1ccccc1Nc1ccccc1,-9.73%
7,O=C1NC(=O)c2cc(Nc3ccccc3)c(Nc3ccccc3)cc21,-17.6%
8,NC/C=C\C(=O)O,3.97%
9,NC(N)=NC(N)=Nc1ccccc1,-3.27%
10,C=CCn1c(=O)c2c(nc(-c3ccc(S(=O)(=O)O)cc3)n2C)n(C)c1=O,-806% (active)
11,O=c1ccn([C@@H]2O[C@H](COP(=O)(O)OP(=O)(O)O)[C@@H](O)[C@H]2O)c(=O)[nH]1,-0.701%
12,CCCN(CCc1ccccc1)C1CCc2c(O)cccc2C1 (stereo not given),-0.152%
13,O=C(O)C1=CCCNC1,-1.96%
14,CCCCCC[C@@H]([C@@H](C)O)n1cnc2c(N)ncnc21,-6.57%
15,N#Cc1cc2nc(O)c(O)nc2cc1[N+](=O)[O-],-14.6%
16,CC(C)Cn1c(=O)n(C)c(=O)c2[nH]cnc21,-4.21%
